Results: PubChem BioAssay (Tox21)
Records with an inconclusive call do not appear. Where a call stands in place of a potency, no number is given. Calls of active or inactive are those of the source. Unless noted, calls come from the whole dose curve; as a rule, active = well fitted curve in the direction sought with a large enough effect in the repeat runs; inconclusive = weak or mixed curves; inactive = no such curve, though single readings can be large; an effect the other way counts as inactive or inconclusive.

What was measured:
[1] = A CellTox Green Cytotoxicity Assay to monitor cytotoxicity in HepG2 cells - 32 hour (AID 1224883); note: nearly all actives have a fitted effect of over 50% in size; note: potency is the fitted concentration of half-maximal effect
Method in brief: (§1)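 HepG2, 600 cells/well premixed w/ CellTox Green; 5 h settle, 37 C/5% CO2; pintool cpd add (DMSO); 37 C, 40 h; fluorescence read at 0, 8, 16, 24, 32, 40 h.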

[2] = A CellTox Green Cytotoxicity Assay to monitor cytotoxicity in HEK293 cells - 8 hour (AID 1224884); note: nearly all actives have a fitted effect of over 35% in size
Method in brief: (§2)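 Read-out: fluorescence of a cell-impermeant cyanine dye staining DNA of dead cells, proportional to cytotoxicity. HEK293, 600 cells/well with reagent, compound (23 nL DMSO) added after 5 h; reads at 0, 8, 16, 24, 32, 40 h.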

[3] = A CellTox Green Cytotoxicity Assay to monitor cytotoxicity in HEK293 cells - 16 hour (AID 1224888); note: nearly all actives have a fitted effect of over 35% in size; note: potency is the fitted concentration of half-maximal effect
Method in brief: as §2

[4] = qHTS RealTime-Glo MT Cell Viability Assay in HepG2 cells - 0 hour (AID 1224889); note: nearly all actives have a fitted effect of over 50% in size; note: potency is the fitted concentration of half-maximal effect
Method in brief: (§3)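 Viability was tracked continuously by NanoLuc luminescence from prosubstrate reduced by living HepG2 cells, at successive time points over 40 h of compound exposure. Cells with reagent were preincubated 5 h at 37 °C before compound addition.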

[5] = A CellTox Green Cytotoxicity Assay to monitor cytotoxicity in HepG2 cells - 8 hour (AID 1224890); note: nearly all actives have a fitted effect of over 45% in size; note: potency is the fitted concentration of half-maximal effect
Method in brief: as §1

[6] = qHTS assay to identify small molecule antagonists of the androgen receptor (AR) signaling pathway using the MDA cell line in the presence of 0.5 nM R1881 - cell viability counter screen (AID 1259242); note: nearly all actives have a fitted effect of over 45% in size
Method in brief: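 Live-cell protease fluorescence, CellTiter-Fluor, 30 min at 37C. Cells: MDA-kb2, 3,000/well, preincubated 5 hr. Compounds plus 0.5 nM R1881 final, 16 hr, 37C, 0% CO2.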

[7] = qHTS assay to identify small molecule HDAC inhibitors (AID 1259364);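 note: wild-type HCT-116 cells with endogenous class I/II HDAC activity; top concentration of the series differs between compounds; nearly all actives have a fitted effect of over 45% in size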
Method in brief: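 HCT-116 (wild type), 1,500 cells/well, overnight; compound 2 hr 37C 5% CO2; HDAC-Glo I/II reagent 30 min RT; luminescence readout.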

[8] = qHTS assay to identify small molecule HDAC inhibitors - cell viability counter screen (AID 1259365); note: series mostly up to about 92 µM; nearly all actives have a fitted effect of over 50% in size
Method in brief: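 Viability readout: CellTiter-Glo luminescence. Wild-type HCT-116 cells, 2hr compound treatment following overnight attachment at 37 C.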

[9] = qHTS assay to identify small molecule agonists of the sonic hedgehog signaling (Shh) pathway (AID 1259368; calls by dose curve;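 note: NIH/3T3-derived 3T3Gli1-Luc cells carrying a stable Gli1-driven firefly luciferase reporter; series mostly up to about 92 µM; nearly all actives have a fitted effect of over 15% in size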)
Method in brief: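 Read-out: firefly luciferase luminescence from a Gli1 response element reporter stably integrated in NIH/3T3-derived 3T3Gli1-Luc cells, measured 30 min at room temperature after reagent addition. Compound exposure lasted 24 hr at 37 C, 5% CO2.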

[10] = qHTS assay to identify small molecule antagonists of the sonic hedgehog signaling (Shh) pathway (AID 1259369; calls by dose curve; note: nearly all actives have a fitted effect of over 45% in size; note: potency is the fitted concentration of half-maximal effect)
Method in brief: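 Luminescence readout: firefly Luc under Gli1 response element in 3T3Gli1-Luc cells (NIH/3T3 clone). Antagonist mode, stimulation by conditioned medium; compound exposure 24hr at 37 C, 5% CO2.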

[11] = target: Estrogen receptor beta (Homo sapiens) (UniProt Q92731); test: qHTS assay to identify small molecule agonists of the estrogen receptor beta (ER-beta) signaling pathway (AID 1259377; active = well fitted activation curve with a large enough effect in the signal ratio in the repeat runs, not every such curve was filed as active; the % refers to the signal ratio; note: potency is the fitted concentration of half-maximal effect)
Method in brief: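 A UAS-controlled beta-lactamase reporter in ER-beta-UAS-bla HEK293T cells reports receptor activation. Compounds act for 16 hr at 37C in 2% charcoal-stripped serum, and a FRET substrate is read by fluorescence after 2 hours.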

[12] = qHTS RealTime-Glo MT Cell Viability Assay in HepG2 cells - 16 hour (AID 1224885); note: nearly all actives have a fitted effect of over 50% in size; note: potency is the fitted concentration of half-maximal effect
Method in brief: as §3

[13] = qHTS assay to identify small molecule antagonists of the estrogen receptor alpha (ER-alpha) signaling pathway using the BG1 cell line in the presence of 0.1 nM 17-beta-estradiol - cell viability counter screen (AID 1259241); note: nearly all actives have a fitted effect of over 40% in size
Method in brief: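 The cell line endogenously expresses full-length ER-alpha and carries four EREs driving luciferase. Cells are cultured 5 days hormone-free, treated 22 hr with compounds and 0.1 nM estradiol, then viability is read by fluorescence.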

[14] = qHTS assay to identify small molecule agonists of the sonic hedgehog signaling (Shh) pathway - cell viability counter screen (AID 1259366); note: nearly all actives have a fitted effect of over 50% in size; note: potency is the fitted concentration of half-maximal effect
Method in brief: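 Viability measured fluorometrically (CellTiter-Fluor, 1hr, 37C) in 3T3 Gli1-Luc reporter cells after 23hr compound exposure within a 24hr incubation at 37C/5% CO2.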

[15] = qHTS assay to identify small molecule antagonists of the sonic hedgehog signaling (Shh) pathway - cell viability counter screen (AID 1259367); note: nearly all actives have a fitted effect of over 55% in size; note: potency is the fitted concentration of half-maximal effect
Method in brief: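 Tox21 library chemicals were tested on a Gli1-Luc NIH/3T3 clone (2,000 cells/well) stimulated by conditioned medium; viability was quantified as fluorescence from CellTiter-Fluor reagent added at 23 hr.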

[16] = qHTS RealTime-Glo MT Cell Viability Assay in HEK293 cells - 24 hour (AID 1224886); note: nearly all actives have a fitted effect of over 50% in size; note: potency is the fitted concentration of half-maximal effect
Method in brief: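 Viability tracked continuously by luminescence as live cells reduce a prosubstrate for NanoLuc; HEK293 cells preincubated 5 h, compound-treated at 37 C, and read at 0, 8, 16, 24, 32 and 40 h.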

[17] = target: Estrogen receptor (Homo sapiens) (UniProt P03372); test: qHTS assay to identify small molecule antagonists of the estrogen receptor alpha (ER-alpha) signaling pathway using the BG1 cell line in the presence of 0.1 nM 17-beta-estradiol (AID 1259244); note: nearly all actives have a fitted effect of over 50% in size; note: potency is the fitted concentration of half-maximal effect
Method in brief: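 Luminescence after ONE-Glo (30 min, room temperature) measured ERE-luciferase activity in VM7Luc4E2 cells treated 22 h with compound and 0.1 nM final 17beta-estradiol as stimulator.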

[18] = qHTS RealTime-Glo MT Cell Viability Assay in HEK293 cells - 8 hour (AID 1224887); note: nearly all actives have a fitted effect of over 50% in size; note: potency is the fitted concentration of half-maximal effect
Method in brief: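 Luminescence readout at each listed time point; HEK293, 600 cells/well, RealTime-Glo MT reagent added with cells; compounds pinned (23 nL in DMSO) after 5 h at 37 C; continuous culture at 37 C.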

[19] = qHTS assay to identify small molecule phospholipidosis (PLD) inducers (AID 1259344; active = well fitted curve in the direction sought with a large enough effect; an effect the other way counts as inactive or inconclusive; note: potency is the fitted concentration of half-maximal effect)
Method in brief: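 Image-based: LipidTOX Red pit count/intensity per well and per cell; HepG2, 24 h compound at 37 C, PFA fixation, Hoechst counterstain.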

[20] = target: Androgen receptor (Homo sapiens) (UniProt P10275); test: qHTS assay to identify small molecule antagonists of the androgen receptor (AR) signaling pathway using the MDA cell line in the presence of 0.5 nM R1881 (AID 1259243)
Method in brief: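 MDA-kb2, MMTV-luc (AR/GR elements); 3,000 cells/well; cpd + 0.5 nM R1881 final; 16 hr 37C, 0% CO2; ONE-Glo 30 min RT; luminescence.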

Estrogen receptor (Homo sapiens), sequence (P03372 whole entry, looked up): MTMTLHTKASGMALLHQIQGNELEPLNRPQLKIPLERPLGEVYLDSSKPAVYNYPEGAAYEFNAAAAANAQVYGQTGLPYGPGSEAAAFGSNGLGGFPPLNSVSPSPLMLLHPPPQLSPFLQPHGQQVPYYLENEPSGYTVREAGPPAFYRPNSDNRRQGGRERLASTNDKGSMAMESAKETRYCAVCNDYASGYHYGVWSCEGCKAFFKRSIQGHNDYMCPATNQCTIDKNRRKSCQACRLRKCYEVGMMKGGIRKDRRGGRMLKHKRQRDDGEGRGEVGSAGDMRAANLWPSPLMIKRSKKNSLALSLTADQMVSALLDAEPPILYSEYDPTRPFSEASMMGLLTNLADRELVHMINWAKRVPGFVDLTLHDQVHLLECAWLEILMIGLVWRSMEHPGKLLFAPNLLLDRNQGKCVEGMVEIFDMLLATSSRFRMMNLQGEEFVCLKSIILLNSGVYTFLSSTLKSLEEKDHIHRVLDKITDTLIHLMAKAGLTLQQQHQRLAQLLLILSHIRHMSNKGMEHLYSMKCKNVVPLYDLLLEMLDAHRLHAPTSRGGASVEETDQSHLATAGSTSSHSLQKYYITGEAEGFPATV
Estrogen receptor beta (Homo sapiens), sequence (Q92731 whole entry, looked up): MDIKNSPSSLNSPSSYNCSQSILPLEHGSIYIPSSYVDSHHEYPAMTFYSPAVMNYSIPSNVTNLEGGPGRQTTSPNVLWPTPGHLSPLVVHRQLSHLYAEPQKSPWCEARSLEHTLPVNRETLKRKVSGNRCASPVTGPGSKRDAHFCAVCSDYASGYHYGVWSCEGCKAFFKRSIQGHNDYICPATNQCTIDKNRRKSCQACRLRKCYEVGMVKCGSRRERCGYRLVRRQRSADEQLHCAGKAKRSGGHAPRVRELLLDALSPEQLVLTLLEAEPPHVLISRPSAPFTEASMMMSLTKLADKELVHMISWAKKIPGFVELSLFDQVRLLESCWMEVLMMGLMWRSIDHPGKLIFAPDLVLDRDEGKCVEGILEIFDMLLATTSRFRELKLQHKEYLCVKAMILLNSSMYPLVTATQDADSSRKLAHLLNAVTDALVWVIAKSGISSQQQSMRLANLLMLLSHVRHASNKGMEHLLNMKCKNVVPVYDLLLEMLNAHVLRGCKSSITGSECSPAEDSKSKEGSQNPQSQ
Androgen receptor (Homo sapiens), sequence (P10275 whole entry, looked up): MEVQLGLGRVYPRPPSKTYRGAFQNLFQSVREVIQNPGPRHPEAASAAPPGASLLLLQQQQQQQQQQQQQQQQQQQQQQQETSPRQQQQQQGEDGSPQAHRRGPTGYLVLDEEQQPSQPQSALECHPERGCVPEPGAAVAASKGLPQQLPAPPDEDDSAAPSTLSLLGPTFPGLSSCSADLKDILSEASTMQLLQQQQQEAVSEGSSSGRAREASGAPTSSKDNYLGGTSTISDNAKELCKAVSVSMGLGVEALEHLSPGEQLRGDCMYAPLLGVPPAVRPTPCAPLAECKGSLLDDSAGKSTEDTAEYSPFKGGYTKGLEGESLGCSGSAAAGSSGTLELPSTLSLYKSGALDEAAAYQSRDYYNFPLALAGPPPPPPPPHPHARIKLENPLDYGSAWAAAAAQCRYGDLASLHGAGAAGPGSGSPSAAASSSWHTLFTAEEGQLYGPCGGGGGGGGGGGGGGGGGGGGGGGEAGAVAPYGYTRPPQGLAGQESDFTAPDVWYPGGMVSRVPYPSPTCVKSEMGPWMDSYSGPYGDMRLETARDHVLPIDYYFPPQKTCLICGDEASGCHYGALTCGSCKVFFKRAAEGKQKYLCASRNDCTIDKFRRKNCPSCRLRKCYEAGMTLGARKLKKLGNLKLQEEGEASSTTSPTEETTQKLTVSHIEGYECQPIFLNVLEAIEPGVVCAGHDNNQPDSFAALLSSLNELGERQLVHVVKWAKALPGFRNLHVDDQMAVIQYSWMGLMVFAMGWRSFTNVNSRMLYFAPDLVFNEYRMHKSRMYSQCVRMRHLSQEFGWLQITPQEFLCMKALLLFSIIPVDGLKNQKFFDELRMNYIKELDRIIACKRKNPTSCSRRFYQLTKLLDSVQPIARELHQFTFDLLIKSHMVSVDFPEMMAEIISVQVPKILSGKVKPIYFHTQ

Compound	Potency [1]	Potency [2]	Potency [3]	Potency [4]	Potency [5]	Potency [6]	Potency [7]	Potency [8]	Potency [9]	Potency [10]	Potency [11]	Potency [12]	Potency [13]	Potency [14]	Potency [15]	Potency [16]	Potency [17]	Potency [18]	Potency [19]	Potency [20]
O=C1NCN(c2ccccc2)C12CCN(CC1COc3ccccc3O1)CC2 (stereo not drawn)	inactive	inactive	inactive	inactive	inactive	inactive	inactive	inactive	inactive	inactive	inactive									
CC(Cc1ccc(C(C)(C)C)cc1)CN1C[C@@H](C)O[C@@H](C)C1 (stereo partly drawn)	49 µM (active)			inactive		inactive	inactive	inactive	inactive		inactive	inactive	inactive	inactive	inactive					
CN(C)C1CSSSC1	inactive		inactive	inactive	inactive	inactive	inactive	inactive	inactive			inactive	inactive	inactive		inactive	inactive			
CCOC(=O)C1(c2ccccc2)CCN(CCC(C#N)(c2ccccc2)c2ccccc2)CC1	inactive	inactive	inactive	inactive	inactive	inactive	inactive	inactive	inactive		inactive			inactive	inactive	inactive	inactive	inactive	inactive	
CC(C)(C)C(O)/C(=C\c1ccc(Cl)cc1Cl)n1cncn1 (stereo not drawn)	59.3 µM (active)	inactive	inactive	inactive	inactive		inactive	inactive	inactive	7.4 µM (active)	inactive				65.9 µM (active)	26.5 µM (active)	74 µM (active)	47.1 µM (active)		
COC(=O)N(C(=O)N1CO[C@@]2(C(=O)OC)Cc3cc(Cl)ccc3C2=N1)c1ccc(OC(F)(F)F)cc1	inactive		inactive	inactive	inactive	inactive	inactive	inactive	inactive		inactive		inactive	inactive	inactive		46.9 µM (active)			
CC(=O)O[C@H]1CC[C@@]2(C)C(=CC[C@@H]3[C@@H]2CC[C@]2(C)C(=O)CC[C@@H]32)C1	inactive		inactive	inactive	inactive	inactive	inactive		inactive		1.72 µM (active)	inactive	inactive	inactive	inactive	54.9 µM (active)	inactive		inactive	5.45 µM (active)
Nc1ccc(Cl)cc1C(=O)c1ccccc1	inactive			inactive	inactive		inactive	inactive	inactive		inactive	inactive		inactive			inactive			
Clc1ccc(CSC(Cn2ccnc2)c2ccc(Cl)cc2Cl)cc1 (stereo not drawn)	inactive	inactive	inactive	inactive	inactive		inactive		inactive	inactive			inactive		26.6 µM (active)				inactive	
O=c1ssc(Cl)c1Cl	19.5 µM (active)		38.9 µM (active)	43.6 µM (active)	24.5 µM (active)				inactive			21.9 µM (active)		30.6 µM (active)		15.5 µM (active)	inactive	17.4 µM (active)		
CCOCn1c(-c2ccc(Cl)cc2)c(C#N)c(Br)c1C(F)(F)F	12.3 µM (active)	inactive	inactive	inactive	inactive		inactive	inactive	inactive	0.611 µM (active)				inactive		4.9 µM (active)	1.93 µM (active)	19.5 µM (active)		
Cn1cc(C2=C(c3cn(C4CCN(Cc5ccccn5)CC4)c4ccccc34)C(=O)NC2=O)c2ccccc21	inactive	inactive	inactive	inactive		inactive	inactive	inactive	inactive					inactive	inactive	inactive		inactive	1.78 µM (active)	
ClCc1ccc(Cl)cc1Cl	inactive			inactive	inactive	inactive		inactive	inactive	inactive		inactive	inactive	inactive		inactive	inactive	inactive		
C=CC(=O)OCCCCOC(=O)C=C	43.6 µM (active)	inactive	inactive	inactive	inactive								inactive	61.1 µM (active)		34.7 µM (active)	inactive	inactive		
COc1cc(C=O)cc2c1[C@H](COC(N)=O)[C@]1(OC(C)=O)ON2C[C@H]2[C@@H]1N2C(C)=O	0.0977 µM (active)	inactive	inactive		inactive	inactive	inactive	inactive	inactive					6.11 µM (active)		0.245 µM (active)	0.154 µM (active)	inactive		
O=c1oc2ccccc2c(O)c1Cc1c(O)c2ccccc2oc1=O	inactive	inactive	inactive		inactive	inactive	inactive		inactive	inactive				inactive		inactive		inactive	inactive	
